From PubChem BioAssay
Mot1-301 SUMO – inhibitors of SUMOylation pathway: yeast Mot1-301 growth rescue | S. cerevisiae Mot1-301 growth rescue, ATP luminescence, 38.5C; percent above DMSO median, 100 means doubled | growth rescue, % at 18.8 µM | actives 1% (n = 320,000) | AID 2716;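 active means every valid replicate shows activation above 250% relative to neutral control wells; inactive means the rest, any valid replicate at or below 250%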;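 further: OY570 slx delta 5 strain wells were the positive control but not used for scaling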
ATG4B inhibitor – inhibitors of human ATG4B cysteine protease; Q9Y4P1; ATG4B cleavage of LC3-PLA2, NBD-HPC fluorescence, 1 h; inhibition, % at 8.33 µM; actives 0.51% (n = 340,000); AID 504462; in the data active means inhibition above about 40%
Target sequence (Q9Y4P1 whole entry, looked up): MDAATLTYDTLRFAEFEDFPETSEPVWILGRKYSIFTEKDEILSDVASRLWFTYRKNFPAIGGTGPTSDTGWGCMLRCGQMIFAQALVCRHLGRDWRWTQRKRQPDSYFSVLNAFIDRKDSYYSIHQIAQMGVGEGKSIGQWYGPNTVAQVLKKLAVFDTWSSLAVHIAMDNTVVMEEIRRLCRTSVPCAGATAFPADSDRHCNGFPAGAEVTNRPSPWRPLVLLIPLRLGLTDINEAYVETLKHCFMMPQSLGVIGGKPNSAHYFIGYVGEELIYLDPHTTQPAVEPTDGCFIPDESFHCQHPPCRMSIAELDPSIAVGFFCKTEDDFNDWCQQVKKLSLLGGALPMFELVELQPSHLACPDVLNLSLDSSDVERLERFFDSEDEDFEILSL
FAS-TE inh – blocks the thioesterase domain of human fatty acid synthase. recombinant FAS-TE, OMFH fluorogenic substrate, fluorescence endpoint. actives 0.67% (n = 360,000). inhibition, % at 15 µM. AID 602261. P49327;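 active means compounds whose normalised, plate-corrected inhibition of enzyme fluorescence in the single-dose primary screen is 50% or more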;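 further: 0% = DMSO with enzyme and 100% = substrate without enzyme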
Calb FLC – affects C. albicans growth with fluconazole. actives 0.57% (n = 300,000). growth inhibition, % (no concentration beside the values). C. albicans CaCi-2 (fluconazole-resistant clinical isolate) + fluconazole, Alamar Blue growth, 48 h;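 active means growth inhibition above about 58% in most replicates, limit read from the data, passing the limit was not always enough; inconclusive means exactly half the replicates above a set limit; inactive means most replicates below a set limit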;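 further: all wells also contain fluconazole at 8 µg/ml as a sub-toxic cotreatment; 0% = median of DMSO wells and 100% = median of geldanamycin control wells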
NadD inh – blocks S. aureus nicotinate mononucleotide adenylyltransferase; purified NadD enzyme, colorimetric absorbance read-out; inhibition, % at 20 µM; actives 0.78% (n = 360,000); in the data active means inhibition above about 26%
Numbers without * were called inactive. Shown are actives, neighbours in structure and some others; about 3.1% of the full set was active somewhere.

Cc1ccccc1/C=C1\SC(=S)N(/N=C/c2cc([N+](=O)[O-])ccc2O)C1=O was read as Mot1-301 SUMO 553, ATG4B inhibitor 22, FAS-TE inh 9, Calb FLC 85* and NadD inh 5.
For C#CCOC(=O)CCCC(=O)NCCCCCCCC the results were Mot1-301 SUMO 33, ATG4B inhibitor -4, FAS-TE inh 1, Calb FLC 109* and NadD inh 3.
For CCc1nc(CNC(=O)C2CCC(=O)N(Cc3ccccc3F)C2)no1 (configuration not stated) the results were ATG4B inhibitor 6, FAS-TE inh -5, Calb FLC -11 and NadD inh 3.
For CC(=NCc1ccco1)c1c(C)[nH]n(-c2nc3ccccc3s2)c1=O the results were Mot1-301 SUMO 353*, ATG4B inhibitor -8, FAS-TE inh -7, Calb FLC 13 and NadD inh 13.
`O=C(O)C1C2OC3C(OC(=O)C31)C2Br` (configuration not stated) gave ATG4B inhibitor -7, FAS-TE inh -6 and NadD inh -4.
Cc1cc2oc3ccc(NCCCn4ccnc4)cc3c(=O)c2cc1C was read as Mot1-301 SUMO 0, ATG4B inhibitor 5, FAS-TE inh -16, Calb FLC 86* and NadD inh 28.
`COc1ccccc1NS(=O)(=O)c1cc(C(=O)Nc2ccc(S(=O)(=O)Nc3onc(C)c3C)cc2)ccc1C` gave ATG4B inhibitor -6, FAS-TE inh -2 and NadD inh 6.
`O=C(CS(=O)(=O)c1ccccc1)N(CCCN1CCOCC1)c1nc2c(F)cccc2s1` gave Mot1-301 SUMO 349*, ATG4B inhibitor -5, FAS-TE inh 2, Calb FLC 9 and NadD inh -5.
`COc1cc(C(=O)OCCN2CCCCC2)ccc1O` gave Mot1-301 SUMO 383, ATG4B inhibitor -9, FAS-TE inh -4, Calb FLC -6 and NadD inh -1.
For CSc1nc2nc3c(cn2n1)C(=O)CC(c1ccccc1)C3 (configuration not stated) the results were Mot1-301 SUMO -16, ATG4B inhibitor -5, FAS-TE inh 9, Calb FLC 43 and NadD inh 2.
For CCCCNc1nnc(SCC(=O)c2c(N)n(C3CC3)c(=O)[nH]c2=O)s1 the results were Mot1-301 SUMO 21, ATG4B inhibitor -2, FAS-TE inh -4 and NadD inh 0.
Screening Cc1ccc(-n2c(C)cc(/C=C3\SC(=O)NC3=O)c2C)cc1 returned Mot1-301 SUMO 10, ATG4B inhibitor 17, FAS-TE inh -2 and NadD inh 9.
Screening CCn1c(C)c(C(C)=O)c(N2CCN(c3cccc(Cl)c3)CC2)nc1=S returned Mot1-301 SUMO 585*, ATG4B inhibitor -8, FAS-TE inh 9, Calb FLC 2 and NadD inh 9.
For Oc1ccc(Cl)cc1/C=C/c1ccc2cccc(O)c2n1 the results were ATG4B inhibitor 13, FAS-TE inh 12, Calb FLC -1 and NadD inh 3.
CCC(=O)Oc1ccc(C(=O)Nc2ccc([N+](=O)[O-])cc2)cc1 was read as Mot1-301 SUMO -12, ATG4B inhibitor -1, FAS-TE inh 2, Calb FLC -26 and NadD inh -2.
For CCCn1c(C(C)Nc2nc(-c3ccc(OC)cc3)cs2)nc2ccccc21 (configuration not stated) the results were Mot1-301 SUMO -9, ATG4B inhibitor -7, FAS-TE inh 8, Calb FLC -2 and NadD inh 2.
For COc1ccc(NC(=O)CCCN2C(=O)C(c3ccccc3)Oc3cccnc32)c(OC)c1 (configuration not stated) the results were Mot1-301 SUMO 339*, ATG4B inhibitor 5, FAS-TE inh 5, Calb FLC 4 and NadD inh -7.
For Cc1ccc(S(=O)(=O)N2CCOCC2)cc1NC(=O)COC(=O)Cc1cccs1 the results were Mot1-301 SUMO -6, ATG4B inhibitor -3, FAS-TE inh -5, Calb FLC 0 and NadD inh -4.
For CC(C)[C@@H]1Cc2[nH][nH]c(=O)c2[C@H](C(C)C)O1 the results were FAS-TE inh -21 and NadD inh -4.
Screening C=C[C@@H]1c2cc(C)ccc2N(S(=O)(=O)c2ccc(C)cc2)[C@H](c2ccccc2C(F)(F)F)C1(C#N)C#N returned Mot1-301 SUMO 1, ATG4B inhibitor -3, FAS-TE inh 16 and NadD inh 12.
`CCN(C1CCS(=O)(=O)C1)S(=O)(=O)c1ccc2ccccc2c1` (configuration not stated) gave Mot1-301 SUMO 325*, ATG4B inhibitor 4, FAS-TE inh -2, Calb FLC 2 and NadD inh -4.
